# Publication PMC7862700, “An all-to-all approach to the identification of sequence-specific readers for epigenetic DNA modifications on cytosine”
# How the values were obtained:
# Assay in all cases: DAPPL (digital affinity profiling via proximity ligation, sequencing); 10 mM Tris-HCl pH 7.5, 50 mM NaCl, 1 mM DTT, 4% glycerol, room temperature, 30 min; GST-TFs on glutathione beads, 16-mer random dsDNA library, 0.1% formaldehyde crosslink after washing; high values mean tight binding
# [1] = target: T1, FEV (Homo sapiens, UniProt Q99581 1-238); conditions: protein: recombinant; tags: N-terminal GST; dsDNA, one strand shown
# T1 sequence: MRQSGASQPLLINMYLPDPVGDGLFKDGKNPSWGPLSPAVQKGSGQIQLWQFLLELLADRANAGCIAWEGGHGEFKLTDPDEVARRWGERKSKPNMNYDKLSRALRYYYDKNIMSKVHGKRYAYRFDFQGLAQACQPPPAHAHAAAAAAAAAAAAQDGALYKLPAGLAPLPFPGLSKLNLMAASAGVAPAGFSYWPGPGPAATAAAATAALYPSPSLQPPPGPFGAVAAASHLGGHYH
# In short: (§1)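 After expression in yeast as GST fusions, human transcription factors were bound to glutathione beads, DNA-barcoded and mixed with a tag-only sample. The pools were incubated with 200 nmole of a 16-mer random double-stranded DNA library in Tris/NaCl/DTT/glycerol buffer (30 min, room temperature), washed and crosslinked with 0.1% formaldehyde. Proximity ligation with BsaI/T4 ligase ran for 1 h at 37 °C, before PCR amplification and sequencing on an Illumina NextSeq500. Binding signal is a hexamer's read frequency for a factor divided by its frequency for the tag-only sample.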
# [2] = target: ETV5 (Homo sapiens, UniProt P41161 1-510); conditions: protein: recombinant; tags: N-terminal GST; dsDNA, one strand shown
# In short: as §1
# [3] = target: HSF1 (Homo sapiens, UniProt Q00613 1-529); conditions: protein: recombinant; tags: N-terminal GST; chain copies: 3; dsDNA, one strand shown
# In short: as §1
# [4] = target: T2, SPIC (Homo sapiens, UniProt Q8N5J4 1-248); conditions: protein: recombinant; tags: N-terminal GST; dsDNA, one strand shown
# T2 sequence: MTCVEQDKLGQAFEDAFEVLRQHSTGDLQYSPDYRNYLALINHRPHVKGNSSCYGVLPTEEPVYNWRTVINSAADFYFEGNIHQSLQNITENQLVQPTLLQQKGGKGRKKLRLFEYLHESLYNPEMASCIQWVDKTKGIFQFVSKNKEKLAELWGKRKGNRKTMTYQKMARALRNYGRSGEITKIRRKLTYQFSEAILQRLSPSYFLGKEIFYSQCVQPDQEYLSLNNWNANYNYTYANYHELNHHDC
# In short: as §1
# [5] = target: ELF4 (Homo sapiens, UniProt Q99607 1-663); conditions: protein: recombinant; tags: N-terminal GST; dsDNA, one strand shown
# In short: as §1
# [6] = target: T3, ELK4 (Homo sapiens, UniProt P28324-2 1-405); conditions: protein: recombinant; tags: N-terminal GST; dsDNA, one strand shown
# T3 sequence: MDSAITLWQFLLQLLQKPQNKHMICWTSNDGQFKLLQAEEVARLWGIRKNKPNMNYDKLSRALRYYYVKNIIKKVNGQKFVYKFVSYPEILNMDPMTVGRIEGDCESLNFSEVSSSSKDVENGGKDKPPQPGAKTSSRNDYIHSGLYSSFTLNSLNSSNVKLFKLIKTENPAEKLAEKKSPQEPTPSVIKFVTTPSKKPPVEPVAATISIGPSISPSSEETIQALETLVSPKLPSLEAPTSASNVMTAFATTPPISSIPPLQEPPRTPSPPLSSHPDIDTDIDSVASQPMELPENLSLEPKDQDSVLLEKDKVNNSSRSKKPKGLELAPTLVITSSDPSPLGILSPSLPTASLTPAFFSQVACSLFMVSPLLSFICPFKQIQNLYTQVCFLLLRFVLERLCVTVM
# In short: as §1
# [7] = target: T4, ETV2 (Homo sapiens, UniProt O00321 1-342); conditions: protein: recombinant; tags: N-terminal GST; dsDNA, one strand shown
# T4 sequence: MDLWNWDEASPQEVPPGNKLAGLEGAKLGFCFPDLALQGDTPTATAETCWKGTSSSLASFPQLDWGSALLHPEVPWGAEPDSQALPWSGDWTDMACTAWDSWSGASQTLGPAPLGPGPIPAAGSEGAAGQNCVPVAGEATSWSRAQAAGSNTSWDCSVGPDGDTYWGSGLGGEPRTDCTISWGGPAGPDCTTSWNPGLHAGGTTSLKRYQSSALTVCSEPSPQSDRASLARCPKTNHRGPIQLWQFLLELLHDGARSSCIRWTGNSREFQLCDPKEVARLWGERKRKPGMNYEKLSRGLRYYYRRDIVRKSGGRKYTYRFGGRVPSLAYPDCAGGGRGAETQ
# In short: as §1
# [8] = target: T5, ELF3 (Homo sapiens, UniProt P78545 1-371); conditions: protein: recombinant; tags: N-terminal GST; dsDNA, one strand shown
# T5 sequence: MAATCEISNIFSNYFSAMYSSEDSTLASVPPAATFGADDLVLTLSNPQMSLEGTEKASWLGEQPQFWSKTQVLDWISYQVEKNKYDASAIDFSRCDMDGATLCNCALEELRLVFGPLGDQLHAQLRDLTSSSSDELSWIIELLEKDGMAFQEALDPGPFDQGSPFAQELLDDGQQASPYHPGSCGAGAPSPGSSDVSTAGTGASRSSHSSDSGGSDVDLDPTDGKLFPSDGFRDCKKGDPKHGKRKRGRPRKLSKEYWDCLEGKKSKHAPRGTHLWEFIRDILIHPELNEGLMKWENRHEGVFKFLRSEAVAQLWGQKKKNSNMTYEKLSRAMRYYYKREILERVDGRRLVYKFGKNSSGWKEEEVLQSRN
# In short: as §1
# [9] = target: CRX (Homo sapiens, UniProt O43186 1-299); conditions: protein: recombinant; tags: N-terminal GST; dsDNA, one strand shown
# In short: as §1
# [10] = target: ETV1 (Homo sapiens, UniProt P50549 1-477); conditions: protein: recombinant; tags: N-terminal GST; dsDNA, one strand shown
# In short: as §1
# [11] = target: T6, ERF (Homo sapiens, UniProt P50548 1-548); conditions: protein: recombinant; tags: N-terminal GST; dsDNA, one strand shown
# T6 sequence: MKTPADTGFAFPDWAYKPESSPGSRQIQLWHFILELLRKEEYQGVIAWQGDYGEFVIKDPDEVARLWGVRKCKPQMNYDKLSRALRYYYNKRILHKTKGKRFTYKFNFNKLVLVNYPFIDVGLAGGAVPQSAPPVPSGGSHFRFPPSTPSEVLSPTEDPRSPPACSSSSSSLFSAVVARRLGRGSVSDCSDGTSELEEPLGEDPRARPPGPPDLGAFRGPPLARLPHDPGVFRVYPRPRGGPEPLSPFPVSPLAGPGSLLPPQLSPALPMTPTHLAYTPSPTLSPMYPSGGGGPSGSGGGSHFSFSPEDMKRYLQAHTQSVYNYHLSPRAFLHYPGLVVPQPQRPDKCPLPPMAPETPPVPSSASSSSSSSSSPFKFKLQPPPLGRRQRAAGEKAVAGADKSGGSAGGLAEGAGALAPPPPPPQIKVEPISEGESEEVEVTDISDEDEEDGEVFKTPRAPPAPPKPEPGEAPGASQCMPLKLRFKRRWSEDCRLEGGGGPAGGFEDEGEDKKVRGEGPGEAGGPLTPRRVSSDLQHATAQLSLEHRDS
# In short: as §1
# [12] = target: T7, ETV3L (Homo sapiens, UniProt Q6ZN32 1-361); conditions: protein: recombinant; tags: N-terminal GST; dsDNA, one strand shown
# T7 sequence: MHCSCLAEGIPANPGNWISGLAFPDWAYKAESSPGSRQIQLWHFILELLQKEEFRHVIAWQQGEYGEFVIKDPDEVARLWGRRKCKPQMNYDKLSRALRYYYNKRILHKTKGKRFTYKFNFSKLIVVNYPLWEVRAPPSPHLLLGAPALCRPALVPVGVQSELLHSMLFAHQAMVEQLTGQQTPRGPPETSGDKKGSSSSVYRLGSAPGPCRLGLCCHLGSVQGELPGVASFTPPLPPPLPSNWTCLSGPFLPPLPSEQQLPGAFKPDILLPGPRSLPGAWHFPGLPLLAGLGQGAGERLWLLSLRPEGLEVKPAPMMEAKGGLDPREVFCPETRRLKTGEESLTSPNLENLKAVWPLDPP
# In short: as §1
# [13] = target: T8, ETS2 (Homo sapiens, UniProt P15036 1-469); conditions: protein: recombinant; tags: N-terminal GST; dsDNA, one strand shown
# T8 sequence: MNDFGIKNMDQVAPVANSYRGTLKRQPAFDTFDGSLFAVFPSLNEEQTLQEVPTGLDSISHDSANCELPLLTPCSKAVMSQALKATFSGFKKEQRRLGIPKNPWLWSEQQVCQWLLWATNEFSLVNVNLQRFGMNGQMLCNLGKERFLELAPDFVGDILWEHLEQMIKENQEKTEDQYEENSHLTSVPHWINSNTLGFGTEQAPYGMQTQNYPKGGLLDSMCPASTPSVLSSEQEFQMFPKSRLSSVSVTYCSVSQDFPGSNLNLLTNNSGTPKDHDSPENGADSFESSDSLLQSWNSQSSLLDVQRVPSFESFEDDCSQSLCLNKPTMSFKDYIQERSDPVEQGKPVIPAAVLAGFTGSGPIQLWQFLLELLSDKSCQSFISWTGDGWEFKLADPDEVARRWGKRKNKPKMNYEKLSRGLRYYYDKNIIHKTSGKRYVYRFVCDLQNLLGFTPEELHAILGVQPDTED
# In short: as §1
# [14] = target: T9, SPDEF (Homo sapiens, UniProt O95238 1-335); conditions: protein: recombinant; tags: N-terminal GST; dsDNA, one strand shown
# T9 sequence: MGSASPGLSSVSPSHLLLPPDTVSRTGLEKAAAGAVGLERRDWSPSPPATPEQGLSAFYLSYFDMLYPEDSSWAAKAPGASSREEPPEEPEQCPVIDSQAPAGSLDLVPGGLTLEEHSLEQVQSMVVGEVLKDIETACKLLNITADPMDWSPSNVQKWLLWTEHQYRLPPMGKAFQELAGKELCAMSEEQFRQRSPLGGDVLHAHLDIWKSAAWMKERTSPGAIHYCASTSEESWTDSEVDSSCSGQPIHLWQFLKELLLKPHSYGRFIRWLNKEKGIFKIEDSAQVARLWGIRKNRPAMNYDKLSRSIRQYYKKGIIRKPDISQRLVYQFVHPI
# In short: as §1
# [15] = target: T10, ETV7 (Homo sapiens, UniProt Q9Y603 1-341); conditions: protein: recombinant; tags: N-terminal GST; dsDNA, one strand shown
# T10 sequence: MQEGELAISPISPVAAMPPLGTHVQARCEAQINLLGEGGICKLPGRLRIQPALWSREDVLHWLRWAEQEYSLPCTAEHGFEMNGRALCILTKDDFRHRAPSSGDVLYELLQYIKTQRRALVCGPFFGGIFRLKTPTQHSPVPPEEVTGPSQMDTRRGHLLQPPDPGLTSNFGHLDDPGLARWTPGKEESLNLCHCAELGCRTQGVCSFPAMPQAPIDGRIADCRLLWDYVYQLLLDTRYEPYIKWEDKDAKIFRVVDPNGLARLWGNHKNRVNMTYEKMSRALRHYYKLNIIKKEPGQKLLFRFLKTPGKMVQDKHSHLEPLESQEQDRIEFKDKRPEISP
# In short: as §1
# [16] = target: T11, ELF5 (Homo sapiens, UniProt Q9UKW6-2 1-255); conditions: protein: recombinant; tags: N-terminal GST; dsDNA, one strand shown
# T11 sequence: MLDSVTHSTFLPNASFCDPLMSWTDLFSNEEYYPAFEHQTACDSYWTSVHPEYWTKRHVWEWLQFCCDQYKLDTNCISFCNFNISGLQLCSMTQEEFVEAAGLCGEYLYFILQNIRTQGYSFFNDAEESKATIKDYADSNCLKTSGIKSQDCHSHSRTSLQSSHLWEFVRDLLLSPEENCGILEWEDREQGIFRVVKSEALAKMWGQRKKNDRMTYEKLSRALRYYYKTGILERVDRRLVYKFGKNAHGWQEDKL
# In short: as §1
# [17] = target: T12, ETV3 (Homo sapiens, UniProt P41162-2 1-143); conditions: protein: recombinant; tags: N-terminal GST; dsDNA, one strand shown
# T12 sequence: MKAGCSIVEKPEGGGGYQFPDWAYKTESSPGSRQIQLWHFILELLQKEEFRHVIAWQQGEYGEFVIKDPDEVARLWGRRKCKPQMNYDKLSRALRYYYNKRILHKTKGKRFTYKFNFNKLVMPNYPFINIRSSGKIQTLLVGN
# In short: as §1
# [18] = target: ETV6 (Homo sapiens, UniProt P41212 1-452); conditions: protein: recombinant; tags: N-terminal GST; dsDNA, one strand shown
# In short: as §1
# Sequence of CRX (O43186 whole entry): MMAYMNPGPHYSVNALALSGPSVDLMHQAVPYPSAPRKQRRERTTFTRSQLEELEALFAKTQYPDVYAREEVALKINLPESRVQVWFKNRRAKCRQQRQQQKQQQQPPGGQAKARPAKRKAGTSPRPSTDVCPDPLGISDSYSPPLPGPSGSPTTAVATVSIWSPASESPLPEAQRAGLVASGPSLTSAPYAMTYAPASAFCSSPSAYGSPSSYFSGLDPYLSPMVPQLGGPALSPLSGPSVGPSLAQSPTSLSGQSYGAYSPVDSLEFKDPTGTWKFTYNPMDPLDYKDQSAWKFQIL
# Sequence of ETV1 (P50549 whole entry): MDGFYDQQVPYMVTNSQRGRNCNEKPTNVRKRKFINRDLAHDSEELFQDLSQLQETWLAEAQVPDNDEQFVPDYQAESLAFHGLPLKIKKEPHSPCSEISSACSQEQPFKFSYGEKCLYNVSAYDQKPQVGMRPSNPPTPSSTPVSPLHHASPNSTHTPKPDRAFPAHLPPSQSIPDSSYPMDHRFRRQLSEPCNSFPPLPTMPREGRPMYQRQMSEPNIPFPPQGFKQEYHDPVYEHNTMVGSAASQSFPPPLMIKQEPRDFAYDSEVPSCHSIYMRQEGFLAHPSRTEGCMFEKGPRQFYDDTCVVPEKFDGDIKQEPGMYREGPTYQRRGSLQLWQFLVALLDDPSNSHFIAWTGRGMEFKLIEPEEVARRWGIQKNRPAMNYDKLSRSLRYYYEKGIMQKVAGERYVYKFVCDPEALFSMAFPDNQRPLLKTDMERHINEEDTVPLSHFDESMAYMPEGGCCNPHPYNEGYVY
# Sequence of ELF4 (Q99607 whole entry): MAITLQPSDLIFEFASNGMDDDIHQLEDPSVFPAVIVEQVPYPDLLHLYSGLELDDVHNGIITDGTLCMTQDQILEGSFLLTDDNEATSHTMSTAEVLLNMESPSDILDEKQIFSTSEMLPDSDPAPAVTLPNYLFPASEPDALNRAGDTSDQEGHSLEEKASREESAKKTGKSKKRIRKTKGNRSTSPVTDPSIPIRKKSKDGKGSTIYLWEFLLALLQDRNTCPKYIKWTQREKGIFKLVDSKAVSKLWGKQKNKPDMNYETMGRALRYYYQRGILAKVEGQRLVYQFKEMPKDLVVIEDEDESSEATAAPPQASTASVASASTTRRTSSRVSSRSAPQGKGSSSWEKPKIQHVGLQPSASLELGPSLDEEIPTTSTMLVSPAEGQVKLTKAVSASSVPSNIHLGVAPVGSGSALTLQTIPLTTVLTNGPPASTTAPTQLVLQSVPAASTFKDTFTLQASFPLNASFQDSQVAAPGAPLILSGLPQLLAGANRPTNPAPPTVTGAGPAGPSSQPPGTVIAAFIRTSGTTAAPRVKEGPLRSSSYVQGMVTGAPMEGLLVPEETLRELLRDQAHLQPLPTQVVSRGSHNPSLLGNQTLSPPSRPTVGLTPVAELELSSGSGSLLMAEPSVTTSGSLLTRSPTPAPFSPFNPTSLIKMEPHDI
# Sequence of HSF1 (Q00613 whole entry): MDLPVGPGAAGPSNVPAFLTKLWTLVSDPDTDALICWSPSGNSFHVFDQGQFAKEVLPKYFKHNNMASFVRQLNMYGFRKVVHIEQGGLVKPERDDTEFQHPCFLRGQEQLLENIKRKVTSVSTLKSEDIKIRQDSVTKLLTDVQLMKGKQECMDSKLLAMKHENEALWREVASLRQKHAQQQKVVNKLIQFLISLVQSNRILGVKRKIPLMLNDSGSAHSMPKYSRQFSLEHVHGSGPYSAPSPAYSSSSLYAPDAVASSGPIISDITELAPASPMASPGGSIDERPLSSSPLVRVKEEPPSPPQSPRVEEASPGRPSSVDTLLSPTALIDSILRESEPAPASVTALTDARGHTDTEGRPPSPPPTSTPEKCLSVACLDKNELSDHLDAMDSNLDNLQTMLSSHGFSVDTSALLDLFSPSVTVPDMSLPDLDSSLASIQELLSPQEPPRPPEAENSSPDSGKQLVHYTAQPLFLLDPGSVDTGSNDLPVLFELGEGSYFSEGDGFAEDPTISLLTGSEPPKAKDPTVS
# Sequence of ETV5 (P41161 whole entry): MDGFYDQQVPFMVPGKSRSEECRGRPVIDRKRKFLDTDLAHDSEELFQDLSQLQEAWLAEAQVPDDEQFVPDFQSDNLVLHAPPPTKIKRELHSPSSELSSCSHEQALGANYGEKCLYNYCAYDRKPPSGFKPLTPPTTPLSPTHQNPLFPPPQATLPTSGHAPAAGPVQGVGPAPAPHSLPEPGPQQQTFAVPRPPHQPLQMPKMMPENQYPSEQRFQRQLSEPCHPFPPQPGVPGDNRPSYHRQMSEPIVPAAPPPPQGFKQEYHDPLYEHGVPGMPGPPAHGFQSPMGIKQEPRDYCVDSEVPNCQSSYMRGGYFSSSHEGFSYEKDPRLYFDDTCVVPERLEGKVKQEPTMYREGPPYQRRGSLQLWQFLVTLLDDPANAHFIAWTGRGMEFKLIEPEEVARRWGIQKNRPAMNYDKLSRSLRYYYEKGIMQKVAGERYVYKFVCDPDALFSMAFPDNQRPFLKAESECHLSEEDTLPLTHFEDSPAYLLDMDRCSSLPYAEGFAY
# Sequence of ETV6 (P41212 whole entry): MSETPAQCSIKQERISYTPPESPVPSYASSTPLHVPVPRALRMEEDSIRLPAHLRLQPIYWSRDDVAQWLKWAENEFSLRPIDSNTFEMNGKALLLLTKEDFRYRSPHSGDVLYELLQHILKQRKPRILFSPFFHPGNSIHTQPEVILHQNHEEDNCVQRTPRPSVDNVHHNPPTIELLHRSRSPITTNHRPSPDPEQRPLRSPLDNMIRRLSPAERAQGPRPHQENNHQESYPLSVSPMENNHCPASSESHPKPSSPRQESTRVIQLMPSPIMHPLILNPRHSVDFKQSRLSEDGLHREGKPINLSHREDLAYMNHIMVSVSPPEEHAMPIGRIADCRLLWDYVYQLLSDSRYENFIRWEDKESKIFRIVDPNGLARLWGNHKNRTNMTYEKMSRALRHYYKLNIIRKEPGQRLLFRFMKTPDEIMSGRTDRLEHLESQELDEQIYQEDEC
sequence,measurement,setting,value
CCCTCG,binding signal,[1],"1.19 fold enrichment (6-mer frequency, TF over GST control)"
same,binding signal,[2],"1.19 fold enrichment (6-mer frequency, TF over GST control)"
same,binding signal,[3],"1.22 fold enrichment (6-mer frequency, TF over GST control)"
same,binding signal,[4],"1.25 fold enrichment (6-mer frequency, TF over GST control)"
same,binding signal,[5],"1.36 fold enrichment (6-mer frequency, TF over GST control)"
same,binding signal,[6],"1.36 fold enrichment (6-mer frequency, TF over GST control)"
same,binding signal,[7],"1.25 fold enrichment (6-mer frequency, TF over GST control)"
same,binding signal,[8],"1.17 fold enrichment (6-mer frequency, TF over GST control)"
same,binding signal,[9],"1.06 fold enrichment (6-mer frequency, TF over GST control)"
same,binding signal,[10],"1.25 fold enrichment (6-mer frequency, TF over GST control)"
same,binding signal,[11],"1.24 fold enrichment (6-mer frequency, TF over GST control)"
same,binding signal,[12],"1.24 fold enrichment (6-mer frequency, TF over GST control)"
same,binding signal,[13],"1.29 fold enrichment (6-mer frequency, TF over GST control)"
same,binding signal,[14],"1.23 fold enrichment (6-mer frequency, TF over GST control)"
same,binding signal,[15],"1.3 fold enrichment (6-mer frequency, TF over GST control)"
same,binding signal,[16],"1.19 fold enrichment (6-mer frequency, TF over GST control)"
same,binding signal,[17],"1.16 fold enrichment (6-mer frequency, TF over GST control)"
same,binding signal,[18],"1.18 fold enrichment (6-mer frequency, TF over GST control)"
